# Reference: the supplement of paper PMC7695840
# Counter-ions that a name gives are not always drawn.
# Experiments:
# [1] = tested on: Staphylococcus aureus MW2 delta-mecA (mecA-); assay: normalized GFP fluorescence (growth of mecA- strain) (fraction of control range); higher = more growth of mecA- strain; conditions: compound concentration: 150 uM; cefoxitin: subinhibitory; fluorescent label: GFP
# Method in brief: (§1)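 Single-replicate 1536-well plates carried 150 μM compound (1.5% DMSO), onto which 5 µL/well of a 1:1 mix of pre-induced S. aureus MW2 cells was dispensed: gene-carrying cells tagged with DsRed and deletion cells tagged with GFP, in LB with a subinhibitory antibiotic dose set daily. Incubation ran 20 h at 37 °C, 90% humidity, unshaken, followed by DsRed (540/590) and GFP (485/520) reads. Per-plate scaling of each channel used single-strain control medians, and plates with high untreated ratios and rows with DsRed/GFP >10 were excluded.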
# [2] = tested on: Staphylococcus aureus MW2 (mecA+); assay: normalized DsRed fluorescence (growth of mecA+ strain) (fraction of control range); higher = more growth of mecA+ strain; conditions: compound concentration: 150 uM; cefoxitin: subinhibitory; fluorescent label: DsRed
# Method in brief: as §1
Structure (SMILES),normalized GFP fluorescence [1],normalized DsRed fluorescence [2]
CN(C)C(=O)Oc1cccc([N+](C)(C)C)c1,0.41,1.1
c1ccc2c(c1)Nc1ccccc1S2,0.132,0.671
CN1C(=O)CCS(=O)(=O)C1c1ccc(Cl)cc1 (stereo not given),0.212,0.676
CCN(C)C(=O)Oc1cccc([C@H](C)N(C)C)c1,0.23,0.742
CC(NC(C)(C)C)C(=O)c1cccc(Cl)c1 (stereo not given),0.332,0.882
CN1[C@@H]2C[C@@H](OC(=O)[C@H](CO)c3ccccc3)C[C@H]1[C@@H]1O[C@@H]12,0.83,0.7
Cn1c(CCCC(=O)O)nc2cc(N(CCCl)CCCl)ccc21 [Bendamustine HCL],0.659,0.83
COc1ccc(C(CN(C)C)C2(O)CCCCC2)cc1 (stereo not given),0.6,0.623
C#C[C@]1(O)C=C[C@H]2[C@@H]3CCC4=CC(=O)CC[C@@H]4[C@H]3CC[C@@]21CC [Gestodene],0.342,0.279
C[N+]12CCC(CC1)C(OC(=O)C(O)(c1ccccc1)c1ccccc1)C2 (stereo not given),0.468,0.579
COc1ccc(OC)c(C(O)C(C)N)c1 (stereo not given),0.864,0.526
CCC1(c2cccc(O)c2)CCCCN(C)C1 (stereo not given) [Meptazinol HCl],0.168,0.815
CN1CCN(C(=O)O[C@H]2c3nccnc3C(=O)N2c2ccc(Cl)cn2)CC1,0.334,0.793
Cc1c(N)nc(C(CC(N)=O)NCC(N)C(N)=O)nc1C(=O)NC(C(=O)NC(C)C(O)C(C)C(=O)NC(C(=O)NCCc1nc(-c2nc(C(=O)NCCC[S+](C)C)cs2)cs1)C(C)O)C(O[C@@H]1O[C@@H](CO)[C@@H](O)[C@H](O)[C@@H]1O[C@H]1O[C@H](CO)[C@@H](O)[C@H](OC(N)=O)[C@@H]1O)c1cnc[nH]1 (stereo not given in full),0.114,0.862
C[N+]1([O-])[C@@H]2CC[C@H]1C[C@@H](OC(=O)C(CO)c1ccccc1)C2 (stereo not given in full),0.483,1.24
CC(=O)OC1CN2CCC1CC2 (stereo not given),0.565,0.665
C[C@]12CCC(=O)C(O)=C1CC[C@@H]1[C@@H]2CC[C@]2(C)C(=O)CC[C@@H]12 [Formestane],0.477,0.7

Structure (SMILES),normalized GFP fluorescence [1],normalized DsRed fluorescence [2]
C[N+]1(C)[C@@H]2CC[C@H]1C[C@@H](OC(=O)C(CO)c1ccccc1)C2 (stereo not given in full),0.479,0.574
C[N+]1(C)CCCC(OC(=O)C(O)(c2ccccc2)c2ccccc2)C1 (stereo not given),0.765,0.852
N[C@@H](Cc1ccc(N(CCCl)CCCl)cc1)C(=O)O,0.309,0.612
O=[N+]([O-])O[C@H]1CO[C@H]2[C@@H]1OC[C@H]2O[N+](=O)[O-],0.915,0.65
Cc1cccc([C@H](C)c2c[nH]cn2)c1C [Dexmedetomidine],0.289,0.702
C=CCN1CC[C@]23c4c5ccc(O)c4O[C@H]2C(=O)CC[C@@]3(O)[C@H]1C5,0.642,0.643
CN1C[C@H](C(=O)N[C@]2(C)O[C@@]3(O)[C@@H]4CCCN4C(=O)[C@H](Cc4ccccc4)N3C2=O)C[C@@H]2c3cccc4[nH]cc(c34)C[C@H]21,0.246,0.753
CC[C@H](C)[C@H]1O[C@]2(C=C[C@@H]1C)C[C@@H]1C[C@@H](C/C=C(\C)[C@@H](O[C@H]3C[C@H](OC)[C@@H](O[C@H]4C[C@H](OC)[C@@H](O)[C@H](C)O4)[C@H](C)O3)[C@@H](C)/C=C/C=C3\CO[C@@H]4[C@H](O)C(C)=C[C@@H](C(=O)O1)[C@]34O)O2.CO[C@H]1C[C@H](O[C@H]2[C@H](C)O[C@@H](O[C@@H]3/C(C)=C/C[C@@H]4C[C@@H](C[C@]5(C=C[C@H](C)[C@@H](C(C)C)O5)O4)OC(=O)[C@@H]4C=C(C)[C@@H](O)[C@H]5OC/C(=C\C=C\[C@@H]3C)[C@]54O)C[C@@H]2OC)O[C@@H](C)[C@@H]1O,0.294,0.502
CC(C)CC(N(C)C)C1(c2ccc(Cl)cc2)CCC1 (stereo not given),0.0915,
CC[C@H]1CN2CCc3cc(OC)c(OC)cc3[C@@H]2C[C@@H]1C[C@H]1NCCc2cc(OC)c(OC)cc21,0.439,0.948
CC(C)C[C@H](CN)CC(=O)O,0.412,0.571
CNC(C)(C)Cc1ccccc1,0.75,0.831
NCC1(CC(=O)O)CCCCC1,0.647,0.674
CC[C@@H](CO)NC(=O)[C@@H]1C=C2c3cccc4c3c(cn4C)C[C@H]2N(C)C1,0.269,0.713
CC(NC(C)(C)C)C(=O)c1cccc(Cl)c1 (stereo not given) [Amfebutamone (Bupropion)],0.395,0.602
CNCC(O)c1ccc(O)cc1 (stereo not given) [Synephrine (Oxedrine)],0.516,0.777
